# Compound activity deposited in PubChem by National Center for Advancing Translational Sciences (NCATS).
# Shiga toxin inh – Shiga toxin inhibition; Vero cells, Shiga toxin protein synthesis inhibition reporter; inhibition, % at 38.7 µM; 9.2% of 290,000 active; AID 2315; in the data active = inhibition mostly above about 28%, no sharp cut-off; inactive = mostly below about 43%; also: 0% is about no effect
# LASV entry inh – inhibitors of Lassa virus binding or cell entry | 1.2% of 300,000 active | AID 540256 | Lassa virus pseudotype entry inhibition, cell reporter | Potency, µM (top dose mostly 37.9 µM), for the others: at the top dose activity change, negative = inhibition, most hits filed as inhibitors; calls by dose curve; tested in HEK293 cells; also: potency is read from the fitted curve at half-maximal effect; % is scaled to controls: 0 for no effect and ±100 for the full control effect; nearly all actives have a fitted effect of over 50% in size
# Marburg entry inh – inhibitors of Marburg virus binding or cell entry; Marburg virus pseudotyped entry inhibition, cell reporter; Potency, µM (series often up to 37.8 µM), for the others: at the highest dose activity change, negative = inhibition, actives largely listed as inhibitors; 1.8% of 300,000 active; AID 540276; calls by dose curve; tested in HEK293 cells; also: potency is read from the fitted curve at half-maximal effect; % is scaled to controls: 0 for no effect and ±100 for the full control effect
# Cycloheximide cs – counter-screen for Shiga toxin inhibitors: cycloheximide protein synthesis inhibition. max response, %. AID 2314. cell reporter, cycloheximide protein synthesis inhibition counterscreen. 12% of 300,000 active; in the data active = max response mostly above about 13%, no sharp cut-off; inactive = mostly below about 14%; also: read at 38.3 µM for the half of the compounds with a filed dose; 0% is about no effect
# Pf growth 48h – inhibits P. falciparum growth in the first generation, 48 h. P. falciparum luciferase growth in erythrocytes, 48 h. Potency, µM (doses to about 28.7 µM), for inactives: at the highest dose activity change, negative = inhibition, hits mostly inhibitors. 5.9% of 310,000 active. AID 504832; also: potency is read from the fitted curve at half-maximal effect; % is scaled to controls: 0 for no effect and ±100 for the full control effect
#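 Firefly luciferase activity from engineered P. falciparum reports growth; inhibitors lower the luminescent signal. Cultures contained 2% hematocrit erythrocytes at 0.1% final parasitemia.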
# Pf growth 96h – P. falciparum growth inhibition at 96 hours; Potency, µM (doses to about 28.7 µM), for the others: top-dose activity change, negative = inhibition, hits mostly inhibitors; P. falciparum luciferase reporter growth, 96 h; 6.9% of 320,000 active; also: potency is read from the fitted curve at half-maximal effect; % is scaled to controls: 0 for no effect and ±100 for the full control effect
#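 Erythrocytes infected with luciferase-expressing P. falciparum were dispensed at 2% hematocrit and 0.05% parasitemia (final), then incubated with compounds 96 hours at 37 C in 5% CO2. Luminescence after detection reagent addition reported growth.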
# Starred values were filed as active, the others as inactive; ? = inconclusive; . = not tested or not shown; [ ] = another dose, or the depositor's remark. A selection: hits, their analogues and other compounds. The true share with any hit is near 19%. Unless noted, calls follow the shape of the dose curve; as a rule, active = well fitted inhibition curve with a large enough effect; inconclusive = small, poorly fitted or top-dose-only effect, or another doubt; inactive = no such curve, though single readings can be large or run the other way.
SMILES,Shiga toxin inh,LASV entry inh,Marburg entry inh,Cycloheximide cs,Pf growth 48h,Pf growth 96h
Cc1cc(C)cc(-n2ncc3c2CCCC3NC(=O)c2csnn2)c1 (stereo not given),22*,?,17%[46.1 µM],14,?,?
Cc1cccc(C(=O)NCC(=O)OCC(=O)N2CCc3ccccc32)c1,0,?,-5%[46.1 µM],11,0%,20%
COc1ccccc1C(=O)Nc1ccc(NC(=O)c2cccs2)cc1,.,1%[46.1 µM],.,.,.,.
O=C(O)c1ccc(Cl)c(S(=O)(=O)Nc2cccc(C(=O)Nc3cccc(C(F)(F)F)c3)c2)c1,28,11%,-12%[46.1 µM],8,7%,10µM*
CN1CCN(C(c2ccc(Br)cc2)c2cc(Cl)c3cccnc3c2O)CC1 (stereo not given),3,?,?,-8,12µM*,7.4µM*
COc1ccc(N(C)S(=O)(=O)c2cccc(C(=O)NCc3ccc4c(c3)OCO4)c2)cc1,11,?,?,2,-45%,-22%
Cc1nc(CCNC(=O)COc2ccccc2)cs1,-9,.,.,-2,1%,9%
Cc1cccc(NC(=O)c2ccccc2NC(=O)Cc2ccccc2)c1C,-8,?,6%,-2,41%,40%
Cc1ccc2nc(/C(C#N)=C/c3ccccc3C(=O)O)[nH]c2c1,55,9%[46.1 µM],-1%[46.1 µM],18*,2.1µM*,?
COc1ccc(C(=O)N2C[C@H]3C[C@@H](C2)c2cccc(=O)n2C3)cc1OC,-4,.,.,-2,1%,0%
O=C(NCc1ccc(Cl)cc1)c1ccc(OCC2CCCO2)cc1 (stereo not given),14,-1%,-2%,-3,9%,7%
O=C(Nc1ccc(Cl)cc1)C(Cl)C(=O)c1ccccc1 (stereo not given),53,-13%[46.1 µM],17%[46.1 µM],19*,22%,-24%
CO[C@H]1/C=C/O[C@@]2(C)Oc3c(C)c(O)c4c(O)c(c(C=NN5CCN(C)CC5)c(O)c4c3C2=O)NC(=O)/C(C)=C\C=C\[C@H](C)[C@H](O)[C@@H](C)[C@@H](O)[C@@H](C)[C@H](OC(C)=O)[C@@H]1C,.,.,.,.,1.2µM*,?
Cc1ccccc1C(=O)N1CCC(C(=O)Nc2cc(C(F)(F)F)ccc2N2CCCC2)CC1,.,-1%,4%,.,-24%,10µM*
CC(C)n1c(SCC(=O)N2CCCC2)nc2c1c(=O)n(C)c(=O)n2C,-12,-10%,27%,2,?,-28%
C[N+](C)(C)CCO,.,-4%,14%,.,.,.
O=C(NC12CC3CC(CC(C3)C1)C2)c1ccc(S(=O)(=O)N2CCOCC2)cc1,14,-23%,?,-2,8%,?
Cc1cc(SCc2cccc([N+](=O)[O-])c2)nc(=O)[nH]1,-9,.,.,-2,0%,?
CCS(=O)(=O)N1CCCC(C(=O)NCCCOC)C1 (stereo not given),-5,-2%,-20%,27,0%,14%
CC(C)Oc1ccc(S(=O)(=O)N2CCOCC2)cc1NC(=O)c1ccc(N2CCCC2=O)cc1,-9,-3%[46.1 µM],0%[46.1 µM],-1,4.1µM*,1.3µM*
CC1=NN(c2ccccc2)C(=O)/C1=C\c1ccc(Br)s1,-9,-4%,4%,1,1%,38%
CN(C)c1ccc(NC(=O)CC2NCCNC2=O)cc1 (stereo not given),18,10%,10%,-3,12%,0.21µM*
CC(C)Oc1ccc(S(=O)(=O)N2CCOCC2)cc1NC(=O)CC1CCCC1,.,.,.,.,9.3µM*,8.3µM*
O=C(Nc1cccc(S(=O)(=O)N2CCCCCC2)c1)c1cc(=O)c2ccccc2o1,18,-7%,?,-3,?,?
CSc1nc(SCC(N)=O)c2c3c(sc2n1)CN(C)CC3,-12,2%,8%,1,3.3µM*,0.59µM*
SMILES,Shiga toxin inh,LASV entry inh,Marburg entry inh,Cycloheximide cs,Pf growth 48h,Pf growth 96h
O=C(NCc1ccccn1)C(=O)Nc1nc(-c2ccccc2)cs1,23,3%[46.1 µM],-3%[46.1 µM],-3,16%,-5%
COc1ccc(C(=O)Nc2nnc(Cc3ccc(OC)c(OC)c3)s2)cc1,20,18%[46.1 µM],-16%[46.1 µM],11*,0%,0%
CC(Cc1ccccc1)=NNc1ccc([N+](=O)[O-])cc1[N+](=O)[O-],.,?,-3%[46.1 µM],.,.,.
CC(=O)Nc1cc2c(nc1C)nc(C)n2Cc1ccc(Br)cc1,-1,-12%,2%[46.1 µM],5,-5%,4%
O=C(CSc1nnc(-c2ccncc2)o1)N1CCCC1,4,?,0%[46.1 µM],11,?,-15%
COc1ccc(CCNC(=O)c2ccc3nc(N4CCCCC4)sc3c2)cc1OC,34*,.,.,22*,?,8%
C#CCOCCOCCOCCNc1nc(N2CCN(C(=O)Cn3cc(CCCCN)nn3)CC2)nc(N2CCN(C(=O)[C@H]([C@@H](C)CC)n3cc(CCCN=C(N)N)nn3)CC2)n1,.,.,.,.,0.74µM*,?
CCN1C(=O)c2ccc(C(=O)Nc3c(C)cc(C)cc3C)cc2C1=O,-5,-15%[46.1 µM],4%[46.1 µM],-2,-8%,?
CCN(CC)S(=O)(=O)c1ccc(N2CCN(S(=O)(=O)c3ccccc3)CC2)nc1,-2,7%,3%[46.1 µM],-10,?,-11%
COc1ccc(-c2oc3ccc(N4CCOCC4)cc3c2/C=C/c2ccc(OC)c(OC)c2)cc1,30*,.,.,12*,?,12µM*
Cc1cc(C)n(CCc2nc(-c3ccc(C(C)(C)C)cc3)cs2)n1,7,?,-26%,0,-13%,?
O=C(Nc1cccc(F)c1)/C(=C\c1cccnc1)NC(=O)c1ccco1,-4,-6%,1%[46.1 µM],1,-6%,-1%
c1ccc(-c2cn(-c3ccccc3)c3[n+]2CCS3)cc1,-6,?,?,9,?,?
CCN(CC)CCN(C(=O)c1ccc2c(c1)OCCO2)c1nc2cc(C)cc(C)c2s1,-11,-26%,?,-2,?,?
O=C(CSc1nnc(-c2ccco2)o1)N1CCCCC1,66*,-18%[46.1 µM],?,25*,169%,14%
COCC1CCN(Cc2nc(COc3ccccc3)no2)C1 (stereo not given),31*,0%[46.1 µM],12%[46.1 µM],15*,?,0%
CC(CSc1nc2ccccc2s1)Cn1c(N2CCCC2)nc2c1c(=O)[nH]c(=O)n2C (stereo not given),-5,-22%,8.9µM*,-1,12µM*,10µM*
CCc1ccc(NC(=O)CSc2nnc(Cc3cccn3C)n2-c2ccc(F)cc2)cc1,-8,.,9%,-1,10µM*,2.3µM*
Clc1ccc(Cn2nnc(-c3ccccc3)n2)cc1,57*,5%,-10%,28*,16%,-25%
O=C1Nc2ccccc2C1Cc1ccc(OC(F)(F)F)cc1 (stereo not given),4,.,.,3,.,-8%
CCCC(=O)c1ccc(-c2ccccc2)cc1,84*,0%,?,28*,63%,31%
Cc1cccc2sc(NNC(=O)c3cc(-c4cccs4)nc4ccccc34)nc12,26,?,-69%,-1,?,4.1µM*
Cc1cc(NC(=O)c2ccco2)ccc1-n1cnnn1,113*,6%,7%,46*,137%,-12%
